Compound activity: PubChem, Broad Institute
Compounds with a hit are over-represented: about 2.9% of the library has one in this group of screens.
MITF act = activators of MITF-driven TRPM1 promoter activity in SK-MEL-5 cells. SK-MEL-5 TRPM1-promoter luciferase, 24 h; % of positive control, neutral wells = 0. AID 588334. 0.75% of 300,000 active. activation, % at 12.5 µM;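 active means mean activation of at least 80% with every replicate also reaching 80%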
PvdQ acylase = P. aeruginosa PvdQ acylase inhibition; inhibition, % at 10 µM; 0.063% of 340,000 active; purified PvdQ acylase, fluorescence plate reader; in the data active means inhibition above about 30%, passing the limit was not always enough
esBAF inh = SWI/SNF esBAF complex inhibition | mouse ES cells, Bmi1-luciferase knock-in reporter, 24 h; 100% = twice the neutral-well signal | AID 602393 | 2% of 350,000 active | reporter increase, % at 12.5 µM; in the data active means activation above about 40%;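 further: a rise in the Bmi1 reporter signal indicates esBAF inhibition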
Vif inh = HIV Vif inhibition; HEK293T cells, Vif self-association by quenched fluorescence, imaging, 24 h; inhibition, % at 7.49 µM; 0.35% of 340,000 active; in the data active means inhibition above about 50%, passing the limit was not always enough
Wnt act = activates Wnt/beta-catenin signaling in a reporter cell assay; 1.2% of 300,000 active; activator, plate reader; activation, % at 9.35 µM; in the data active means activation above about 30%, passing the limit was not always enough
N-glyco inh = N-linked glycosylation inhibition | D54 ERlucT glycosylation luciferase reporter, 24 h; percent of 100 nM tunicamycin response | reporter increase, % at 12.5 µM | 0.23% of 360,000 active;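 active means mean luciferase reporter signal, scaled so untreated is 0 and the glycosylation-blocking control 100, at or above a set limit in every replicate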;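 further: luciferase carries N-glycosylation sites so blocking glycosylation raises the light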
Large screens that a line does not name were inactive.

CSc1nc2ccc(NC(=O)c3ccc(Cl)s3)cc2s1	esBAF inh 49.9 (no result: MITF act)
CCOc1cc(-c2c(C#N)c(N)nc3c2CCc2ccccc2-3)ccc1O	N-glyco inh 46.1 (no result: esBAF inh)
CC(C)N(C)C1CCN(C(=O)Nc2ccc(Cl)cc2)CC1	none (no result: Wnt act)
CCOC(=O)/C=C/C(=O)Nc1cc(S(=O)(=O)Nc2ccc(OC)cc2)ccc1N1CCOCC1	Vif inh 99.7
COc1ccccc1-c1c(C#N)c(N)nc2c1CCc1ccccc1-2	N-glyco inh 32.0 (no result: esBAF inh, Wnt act)
C[C@@H](O)C#Cc1ccc([C@H]2[C@@H](CO)N3CCCCN(C(=O)c4cccc(F)c4)C[C@@H]23)cc1	none (no result: MITF act, PvdQ acylase, Vif inh, Wnt act, N-glyco inh)
Cc1ccc(NC(=O)COc2ccc3oc4c(c3c2)CCCC4)nc1	none
C[C@@H]1CCCCO[C@H](CN(C)Cc2ccccc2)[C@H](C)CN([C@@H](C)CO)C(=O)c2cc(NC(=O)CCC(F)(F)F)ccc2O1	none (no result: MITF act, PvdQ acylase, Vif inh, Wnt act, N-glyco inh)
Cc1cc(O)ccc1Nc1cc(-c2cccc(N(C)C)c2)ncn1	esBAF inh 55.4 (no result: MITF act, PvdQ acylase, Vif inh)
CC#CC(=O)N1CCC(C(=O)Nc2ccc(Oc3ccccc3)nc2)CC1	esBAF inh 41.2
O=C1CN(C(=O)OCc2ccccc2)c2ccccc2N1	esBAF inh 50
O=C(O)C1CCN(C(=O)c2ccco2)CC1	none
CC(=O)N(C)c1ccc(N=NC2C(=O)N(C(N)=S)N=C2C)cc1 (stereo unspecified)	Wnt act 52
Cc1ccc(N2C(=O)c3ccc(N)cc3C2=O)cc1	esBAF inh 66.9, Wnt act 68.8 (no result: MITF act)
Nc1c(C(=O)Nc2ccc(Cl)c(C(=O)O)c2)sc2nc3c(cc12)CCCC3	none (no result: esBAF inh, Vif inh)
CCc1ccc(C(=O)Nc2ccc3nc(C)ccc3c2)cc1	MITF act 99.3
CN(C)S(=O)(=O)c1ccc(N2CCCC2)c(C(=O)Nc2nc(-c3ccc(F)cc3)cs2)c1	none (no result: esBAF inh)
Oc1c(C=C2N=c3ccccc3=N2)sc(=S)n1-c1ccc(F)cc1	none
O=C(Nc1cccc(-c2ccc(N3CCOCC3)nn2)c1)c1ccccc1	MITF act inconclusive
O=C(c1ccc(F)cc1)c1cc2ccccc2o1	MITF act inconclusive, esBAF inh 64, Wnt act 65
COc1cccc(NC(=O)CNC(=O)N2CC(=O)Nc3ccccc32)c1	esBAF inh 44
Nc1c(C(=O)c2cccs2)oc2ccccc12	esBAF inh 54.3 (no result: MITF act, Wnt act)
CNc1nc(-c2ccc3c(c2)CCN3C(=O)c2ccccc2C)cs1	MITF act 149 (no result: esBAF inh)
Cc1ccc(NCC(=O)N/N=C/c2cc3ccccc3nc2Cl)cc1	esBAF inh 61 (no result: MITF act, Wnt act)
C1=C(c2cc3ccccc3cn2)CCCC1	MITF act 96.6, esBAF inh 79.0, Wnt act 49.6
COc1ccc(OCC(=O)Nc2ccc3c(c2)CCC3)cc1	none
c1cncc(-c2noc(-c3cccc4ccccc34)n2)c1	esBAF inh 58
O=C(COc1ccccc1F)N/N=C1\CCCc2ccccc21	esBAF inh 61.2, Wnt act 32.7
Cc1ccc2nc(-c3ccccc3)c(Cc3cccc(Cl)c3)n2c1	esBAF inh inconclusive, Wnt act 41 (no result: MITF act, PvdQ acylase, Vif inh)
COc1ccc2[nH]c(C(=O)N/N=C/c3ccccc3OC)cc2c1	N-glyco inh 37
Cn1c(=O)c2c(-c3ccccc3)n(-c3ccccc3)cc2n(C)c1=O	none (no result: MITF act, PvdQ acylase)
C[C@H]1CN([C@@H](C)CO)C(=O)Cc2cc(NC(=O)Nc3ccccc3)ccc2O[C@H]1CN(C)Cc1ccc(C(F)(F)F)cc1	none (no result: MITF act, PvdQ acylase, Vif inh, Wnt act, N-glyco inh)
COc1ccccc1/C=N/n1c(N)c(S(=O)(=O)c2cccs2)c2nc3ccccc3nc21	esBAF inh 41.4 (no result: MITF act, Wnt act)
CC(C)(C)c1ccc(-c2nc(-c3ccncc3)no2)cc1	none
COc1ccc(-n2ncc(Cl)c(Cl)c2=O)cc1	none (no result: MITF act, PvdQ acylase, esBAF inh)
Cc1cccc(N/N=C/c2ccc(O)c(O)c2O)c1	none (no result: esBAF inh)
C/C=C/c1ccc([C@@H]2[C@H](CO)N3CCCCN(C(=O)Nc4cc(F)ccc4F)C[C@@H]23)cc1	none (no result: MITF act, PvdQ acylase, Vif inh, Wnt act, N-glyco inh)
